Results published in PubChem BioAssay (NCI).
Compounds without any hit were thinned out: in the full panel of roughly 83,000, 20% have a hit.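 Assay: single dose, 48 h. Readout: percent growth (0 = no net growth; negative = cell death). Active: <10.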 Calls of active or inactive are those of the source.

system: EKVX NSCLC; experiment: NCI-60 one-dose screen, 48 h (100 = growth as untreated, 0 = no growth, -100 = all killed); conditions: 10 µM unless noted

| SMILES | growth |
| --- | --- |
| COc1ccc(-c2nc(N=Nc3c(O)[nH]c4ccccc34)nc(N3CCOCC3)c2C#N)cc1 | 74.5% (inactive) |
| COc1cc2nc(-c3ccc(C(F)(F)F)cc3)cc(OCCN3CCCC3)c2cc1OC | 68.8% (inactive) |
| NC(=S)N/N=C(/c1ccccc1)c1ccccc1N | 66.1% (inactive) |
| C=C(C)[C@@H]1CC[C@]2(C=O)CC[C@]3(C)[C@H](CC[C@@H]4[C@@]5(C)CCCNC(C)(C)[C@@H]5CC[C@]43C)[C@@H]12 | 96.6% (inactive) |
| CCCNC(=O)Oc1ccc(/C(=C(\C)c2ccccc2)c2ccc(OCCN3CCCCC3)cc2)cc1 | 82.2% (inactive) |
| CCOC(=O)Oc1c(OC)cc(C(=O)O[C@@H]2C[C@@H]3CN4CCc5c([nH]c6cc(OC)ccc56)[C@H]4C[C@@H]3[C@H](C(=O)OC)[C@H]2OC)cc1OC | 64.6% (inactive) |
| COc1ccc(OC)c(/C=C/[C@H]2O[C@@H](C)[C@H](O)[C@@H]2O)c1 | 107% (inactive) |
| CCC(=O)c1ccc(O)c(OC)c1 | 114% (inactive) |
| Clc1cc(Cl)cc(N2N=C(c3cccc(Nc4ccncc4)c3)CC2c2ccccc2)c1 (stereo not drawn) | 87.6% (inactive) |
| Fc1cc(C2=NNC(c3ccc[nH]3)C2)ccc1-n1ccc(C(F)(F)F)n1 (stereo not drawn) | 84.7% (inactive) |
| Clc1nc(Nc2ccccc2)nc(Nc2ccccc2)n1 | 106% (inactive) |
| Cn1c(=O)c2[nH]c(CCCc3nc4c([nH]3)c(=O)n(C)c(=O)n4C)nc2n(C)c1=O | 113% (inactive) |
| C=C1C(=O)O[C@H]2[C@H]1CC/C(COC(=O)NCCc1c[nH]c3ccc(Cl)cc13)=C\CC[C@@]1(C)O[C@@H]21 | -85.8% (active) |
| Cc1[nH]c(C(=O)Nc2ccccc2OCc2cccc(C(=O)NCCN)c2)c(Cl)c1Cl | 89.1% (inactive) |
| COc1cc2oc(-c3cccc(C(=O)Nc4ccc(Cl)cc4)c3)cc(=O)c2c(OC)c1OC | 48.2% (inactive) |
| O=C(Nc1nc2ccc(S(=O)(=O)Nc3ccc(C4(C(F)(F)F)CC4)cc3)cc2[nH]1)c1cnccn1 | 65.3% (inactive) |
| CCCCCCCCCCN=C(N)N=C(N)N | 38.8% (inactive) |
| CC(C)NC(=O)N1C(=O)CCC1NNC(=O)c1ccc([N+](=O)[O-])cc1 (stereo not drawn) | 110% (inactive) |
| N#Cc1cc(-c2nc3ccccc3s2)c(=O)n(NS(=O)(=O)c2ccc(Cl)cc2)c1N | 100% (inactive) |

| SMILES | growth |
| --- | --- |
| O=C1c2ccccc2-c2c1c1c(NCCCO)nc3ccccc3c1n2Cc1ccccc1 | 17.8% (inactive) |
| COC(=O)N[C@H]1CCc2cc(OC)c(OC)c(OC)c2-c2ccc(SC)c(=O)cc21 | 32.2% (inactive) |
| COc1nccnn1 | 107% (inactive) |
| Cc1ccc(C(=O)Nc2ccccc2C(=O)N/N=C(\c2ccccc2)c2ccccn2)cc1 | 13.1% (inactive) |
| CCCCN(CCCC)CCc1c(C)cc(C)c(CCN(CCCC)CCCC)c1O | 14.4% (inactive) |
| Nc1cc(N)c2cccnc2c1O | 83.2% (inactive) |
| CN1CCCC1=Nc1ccccc1 | 103% (inactive) |
| COc1ccc(CNC(=O)COc2ccc(/C=N/Nc3nc4ccccc4s3)cc2)cc1 | 52% (inactive) |
| O=C1OC(=O)C2C1CC=CC2c1ccccc1 (stereo not drawn) | 90.9% (inactive) |
| COc1ccc(CC(C)=C(c2ccc(OCCN(C)C)cc2)c2ccc(OCCN(C)C)cc2)cc1 | 88.5% (inactive) |
| O=C(N=Nc1c(O)[nH]c2ccc(F)cc12)c1cc2ccccc2[nH]1 | 89% (inactive) |
| O=S(=O)(NCCNc1nccc(-c2c(-c3cccc(F)c3)nc3occn23)n1)c1cccc2ccccc12 | 48.5% (inactive) |
| O=S(=O)(c1ccc(N/N=C\c2ccccc2)cc1)c1ccc(N/N=C/c2ccccc2)cc1 | 73.7% (inactive) |
| CCOc1ccc(/C=N/Nc2cc(C)nc3ccc(Cl)cc23)cc1 | 81.7% (inactive) |
| CC(C)Cc1ccc(C(C)C(=O)NCc2c[nH]c3ccc(Cl)cc23)cc1 (stereo not drawn) | 85.9% (inactive) |
| COc1ccccc1OCC(=O)N1CCCCCC1 | 89.6% (inactive) |
| Nc1nc(SN=Nc2ccc(S(N)(=O)=O)cc2)c2[nH]cnc2n1 | 28.6% (inactive) |
| COc1ccc(C2CC(n3nnnc3-c3ccccc3)=NN2)cc1 (stereo not drawn) | 66.2% (inactive) |
| CC(c1ccccc1)n1ccnc1CO (stereo not drawn) | 93.3% (inactive) |
